Data as given in PubChem BioAssay (Tox21).
A number with no mark means an inactive call. Inconclusive results are not listed. Entries that show only a call come without a potency. Calls of active or inactive are those of the source. Unless noted, the call rests on the fitted dose curve; in most records, active means well fitted curve in the direction sought with a large enough effect in the repeat runs; inconclusive means weak or mixed curves; inactive means no such curve, though single readings can be large; an effect the other way counts as inactive or inconclusive.

What was measured:
[1] = qHTS assay to identify small molecule agonists of the estrogen receptor alpha (ER-alpha) signaling pathway in the presence of an antagonist - cell viability counter screen (AID 1259386);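 further: cells exposed to compounds for 22 h at 37 °C before the viability read; nearly all actives have a fitted effect of over 30% in size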; further: potency means the concentration at half of the fitted maximal effect
Summary of the method: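 ICI-182,780 at 10.0nM final accompanies the compound titration (15 concentrations, 22hr, 37C) on VM7Luc4E2 cells. The CellTiter-Fluor fluorescence readout runs in the same wells as the luciferase assay.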

[2] = molecular target: Progesterone receptor (Homo sapiens) (UniProt P06401); assay: qHTS assay to identify small molecule agonists of the progesterone receptor (PR) signaling pathway (AID 1346784; calls by dose curve; further: nearly all actives have a fitted effect of over 30% in size)
Summary of the method: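 Agonist qHTS: compounds pinned onto 3,000 PR-UAS-bla HEK 293T cells per well in charcoal-stripped serum medium, 16hr at 37C, then beta-lactamase activity measured by LiveBLAzer FRET fluorescence after 2 hours at room temperature.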

[3] = molecular target: Progesterone receptor (Homo sapiens) (UniProt P06401); assay: qHTS assay to identify small molecule antagonists of the progesterone receptor (PR) signaling pathway (AID 1346795; active means well fitted inhibition curve with a large enough effect in the signal ratio in the repeat runs, not every such curve was filed as active; the % refers to the signal ratio)
Summary of the method: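 Antagonist mode with agonist R5020 at 1 nM final and 16 hr incubation at 37C. Reporter was beta-lactamase driven by UAS in HEK293T (PR-UAS-bla), 2% charcoal-stripped serum; signal from LiveBLAzer FRET substrate, 2 hr at room temperature.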

[4] = qHTS assay to identify small molecule antagonists of the progesterone receptor (PR) signaling pathway - cell viability counter screen (AID 1346798); further: nearly all actives have a fitted effect of over 50% in size; further: potency means the concentration at half of the fitted maximal effect
Summary of the method: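 Cytotoxicity read as CellTiter-Glo luminescence (30 min, room temperature) in the same wells as the beta-lactamase readout. HEK293T PR-UAS-bla cells in charcoal-stripped 2% FBS received compound and R5020, then 16 h at 37C, 5% CO2.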

[5] = qHTS assay to identify small molecule agonists of the progesterone receptor (PR) signaling pathway - cell viability counter screen (AID 1346799; calls by dose curve; further: nearly all actives have a fitted effect of over 45% in size; further: potency means the concentration at half of the fitted maximal effect)
Summary of the method: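 Cytotoxicity measured by CellTiter-Glo luminescence (30 min, RT) in the same wells as the PR beta-lactamase agonist read. Those HEK293T cells had 16 h compound treatment at 37 C in 2% charcoal-stripped FBS medium.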

[6] = qHTS assay to identify small molecule agonists of the TGF-beta/Smad signaling pathway - cell viability counter screen (AID 1346829); further: top concentration of the series differs between compounds; nearly all actives have a fitted effect of over 45% in size
Summary of the method: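 Same-well cytotoxicity: CellTiter-Glo added after the 2 hr room-temperature beta-lactamase substrate step, luminescence measured 30 min later; cells had 5 hr of compound at 37 C.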

[7] = qHTS assay to identify small molecule agonists of the TGF-beta/Smad signaling pathway (AID 1346859; active means well fitted activation curve with a large enough effect in the signal ratio in the repeat runs, not every such curve was filed as active; the % refers to the signal ratio; further: series mostly up to about 77 µM)
Summary of the method: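 Fluorescence (ex 405 nm; em 460 and 530 nm) was read 2 h after LiveBLAzer FRET substrate at RT. The preceding compound treatment of overnight-plated SBE-bla HEK293T cells lasted 5 h at 37 C.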

[8] = molecular target: Thyrotropin-releasing hormone receptor (Homo sapiens) (UniProt P34981); assay: qHTS assay to identify small molecule antagonists of the thyrotropin-releasing hormone receptor (TRHR) signaling pathway (AID 1346877; active means well fitted inhibition curve with a large enough effect in the repeat runs, not every such curve was filed as active; further: series mostly up to about 51 µM)
Summary of the method: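 Screening used HEK293 cells engineered with TRHR, with a brief 5 min room-temperature compound exposure preceding addition of TRH to 1 nM. The read-out was kinetic calcium-dye fluorescence, concentration-response from 15 doses in triplicate.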

[9] = Human pregnane X receptor (PXR) small molecule agonists, qHTS cell viability counter screen (AID 1346977); further: nearly all actives have a fitted effect of over 50% in size; further: potency means the concentration at half of the fitted maximal effect
Summary of the method: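 Same-well viability read: CellTiter-Fluor added after 23 hr compound exposure, fluorescence measured 1 hr later. Cells were PXR-Luc HepG2 seeded at 2,000/well in 5% charcoal-stripped FBS medium, rested 5 hr before dosing at 37 C.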

[10] = Caspase-3/7 induction in HepG2 cells by small molecules, qHTS assay (AID 1346978); further: nearly all actives have a fitted effect of over 15% in size
Summary of the method: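 Wild-type HepG2 cells, 2,000/well, settled 5 hr at 37 C and 5% CO2, then compound-treated for 17 hr; caspase-3/7 activity read by luminescent Caspase-Glo 3/7 after 30 min at room temperature.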

[11] = Caspase-3/7 induction in CHO-K1 cells by small molecules, qHTS assay (AID 1346980); further: nearly all actives have a fitted effect of over 15% in size
Summary of the method: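 Wild-type CHO-K1 cells exposed to compounds for 17hr at 37 C, 5% CO2. Caspase-3/7 activity then measured by Caspase-Glo 3/7 luminescence after 30min at room temperature.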

[12] = Caspase-3/7 induction in HepG2 cells by small molecules, qHTS cell viability counter screen (AID 1346981); further: nearly all actives have a fitted effect of over 30% in size; further: potency means the concentration at half of the fitted maximal effect
Summary of the method: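 Multiplexed with the caspase-3/7 assay: HepG2 cells, 16 hr compound treatment, CellTiter-Fluor viability detection by fluorescence.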

[13] = molecular target: Nuclear receptor subfamily 1 group I member 2 (Homo sapiens) (UniProt O75469); assay: Human pregnane X receptor (PXR) small molecule agonists, qHTS assay (AID 1346982); further: nearly all actives have a fitted effect of over 35% in size; further: potency means the concentration at half of the fitted maximal effect
Summary of the method: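 We seeded PXR-Luc HepG2 cells in assay medium containing 5% charcoal-stripped FBS, added compounds 5 hr later, incubated 24 hr, and read luminescence with ONE-Glo reagent.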

[14] = qHTS assay to identify small molecule antagonists of the TGF-beta/Smad signaling pathway - cell viability counter screen (AID 1346824); further: nearly all actives have a fitted effect of over 50% in size
Summary of the method: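 SBE-bla HEK 293T cells, incubated overnight, then compound plus 0.25 ng/mL TGF-beta1 (stock added) for 5 hr at 37 C. Viability was read in the same wells by CellTiter-Glo luminescence after 30 min at room temperature.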

[15] = Caspase-3/7 induction in CHO-K1 cells by small molecules, qHTS cell viability counter screen (AID 1346979); further: nearly all actives have a fitted effect of over 35% in size; further: potency means the concentration at half of the fitted maximal effect
Summary of the method: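 Cytotoxicity counter screen: CellTiter-Fluor added to compound-treated wild-type CHO-K1 cells at 16 h (37C, 5% CO2), fluorescence measured 1 h later; same wells as caspase-3/7 measurement.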

[16] = molecular target: Thyrotropin-releasing hormone receptor (Homo sapiens) (UniProt P34981); assay: qHTS assay to identify small molecule agonists of the thyrotropin-releasing hormone receptor (TRHR) signaling pathway (AID 1346891; calls by dose curve; further: series mostly up to about 58 µM)
Summary of the method: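 Agonist-mode intracellular calcium readout: kinetic fluorescence over 3 min at 1 s intervals after compound addition to TRHR-HEK293 cells (18 h seeded, 2 h dye-loaded at 37 C). Fifteen concentrations, triplicates.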

[17] = molecular target: Nuclear receptor subfamily 1 group I member 2 (Rattus norvegicus) (UniProt Q9R1A7); assay: Rat pregnane X receptor (rPXR) activation by small molecules, qHTS assay (AID 1346983); settings: rPXR luciferase reporter cells, One-Glo luminescence, 24 h; max activation: stronger effect = higher value; further: nearly all actives have a fitted effect of over 20% in size
Summary of the method: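 Cell-based rPXR activation assay: rPXR cells, 2,000 per well, rested 5hr at 37 C, then exposed to compounds in DMSO for 24 hr at 37 C. Luciferase activity read by One-Glo luminescence after 30 min at room temperature.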

[18] = molecular target: Nuclear receptor subfamily 1 group I member 2 (Homo sapiens) (UniProt O75469); assay: CYP3A4 induction through human pregnane X receptor (PXR) by small molecules, qHTS assay (AID 1346984); further: nearly all actives have a fitted effect of over 40% in size
Summary of the method: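 qHTS, concentration-response format: HepG2 DPX-2 line, PXR/CYP3A4-luc. Exposure 24 h, 37C. Substrate Luciferin-IPA 3uM final, 3 h. Detection One-Glo, 30 min RT.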

[19] = molecular target: Nuclear receptor subfamily 1 group I member 2 (Homo sapiens) (UniProt O75469); assay: Human pregnane X receptor (PXR) activation by small molecules, qHTS assay (AID 1346985); further: nearly all actives have a fitted effect of over 40% in size
Summary of the method: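 DPX-2 cells (HepG2 co-transfected with a PXR response element and a CYP3A4-promoter luciferase construct) were seeded at 2,000 per well, rested 5 hr at 37C, then exposed to DMSO-dissolved compounds for 24 hr. Activation was read as luciferase luminescence.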

Nuclear receptor subfamily 1 group I member 2 (Homo sapiens), sequence (O75469 whole entry, looked up): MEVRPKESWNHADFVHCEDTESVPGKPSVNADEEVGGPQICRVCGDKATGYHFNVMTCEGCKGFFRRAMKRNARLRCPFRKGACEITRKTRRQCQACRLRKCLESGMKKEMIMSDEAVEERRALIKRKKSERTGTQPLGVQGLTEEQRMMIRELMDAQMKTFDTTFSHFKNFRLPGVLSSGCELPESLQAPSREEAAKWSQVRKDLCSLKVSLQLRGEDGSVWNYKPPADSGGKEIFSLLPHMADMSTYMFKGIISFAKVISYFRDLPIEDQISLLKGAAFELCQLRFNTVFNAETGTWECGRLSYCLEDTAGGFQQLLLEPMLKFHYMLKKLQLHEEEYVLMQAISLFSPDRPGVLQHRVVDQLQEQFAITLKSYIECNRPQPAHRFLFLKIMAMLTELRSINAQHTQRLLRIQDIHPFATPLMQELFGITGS
Nuclear receptor subfamily 1 group I member 2 (Rattus norvegicus), sequence (Q9R1A7 whole entry, looked up): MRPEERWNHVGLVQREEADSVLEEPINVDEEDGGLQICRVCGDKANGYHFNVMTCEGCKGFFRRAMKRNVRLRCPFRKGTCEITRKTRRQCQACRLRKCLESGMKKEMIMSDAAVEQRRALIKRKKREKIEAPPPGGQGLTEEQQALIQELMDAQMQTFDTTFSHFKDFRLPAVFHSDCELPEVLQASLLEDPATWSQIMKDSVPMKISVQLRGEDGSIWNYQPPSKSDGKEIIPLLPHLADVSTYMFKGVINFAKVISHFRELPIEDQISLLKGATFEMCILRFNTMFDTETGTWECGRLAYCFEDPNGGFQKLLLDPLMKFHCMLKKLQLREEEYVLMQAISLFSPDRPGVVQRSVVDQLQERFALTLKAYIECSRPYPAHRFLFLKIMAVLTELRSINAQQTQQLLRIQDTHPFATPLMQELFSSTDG
Thyrotropin-releasing hormone receptor (Homo sapiens), sequence (P34981 whole entry, looked up): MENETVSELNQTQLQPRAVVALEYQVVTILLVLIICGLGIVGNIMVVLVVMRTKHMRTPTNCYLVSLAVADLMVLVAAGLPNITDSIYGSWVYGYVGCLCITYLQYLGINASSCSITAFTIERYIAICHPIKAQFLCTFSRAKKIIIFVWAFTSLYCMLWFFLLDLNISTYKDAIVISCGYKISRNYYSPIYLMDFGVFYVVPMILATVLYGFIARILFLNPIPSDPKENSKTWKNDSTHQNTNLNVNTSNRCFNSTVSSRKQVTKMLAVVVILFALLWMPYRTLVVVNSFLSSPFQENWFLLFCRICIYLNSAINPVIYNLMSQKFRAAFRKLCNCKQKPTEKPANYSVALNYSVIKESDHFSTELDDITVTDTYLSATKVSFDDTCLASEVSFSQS
Progesterone receptor (Homo sapiens), sequence (P06401 whole entry, looked up): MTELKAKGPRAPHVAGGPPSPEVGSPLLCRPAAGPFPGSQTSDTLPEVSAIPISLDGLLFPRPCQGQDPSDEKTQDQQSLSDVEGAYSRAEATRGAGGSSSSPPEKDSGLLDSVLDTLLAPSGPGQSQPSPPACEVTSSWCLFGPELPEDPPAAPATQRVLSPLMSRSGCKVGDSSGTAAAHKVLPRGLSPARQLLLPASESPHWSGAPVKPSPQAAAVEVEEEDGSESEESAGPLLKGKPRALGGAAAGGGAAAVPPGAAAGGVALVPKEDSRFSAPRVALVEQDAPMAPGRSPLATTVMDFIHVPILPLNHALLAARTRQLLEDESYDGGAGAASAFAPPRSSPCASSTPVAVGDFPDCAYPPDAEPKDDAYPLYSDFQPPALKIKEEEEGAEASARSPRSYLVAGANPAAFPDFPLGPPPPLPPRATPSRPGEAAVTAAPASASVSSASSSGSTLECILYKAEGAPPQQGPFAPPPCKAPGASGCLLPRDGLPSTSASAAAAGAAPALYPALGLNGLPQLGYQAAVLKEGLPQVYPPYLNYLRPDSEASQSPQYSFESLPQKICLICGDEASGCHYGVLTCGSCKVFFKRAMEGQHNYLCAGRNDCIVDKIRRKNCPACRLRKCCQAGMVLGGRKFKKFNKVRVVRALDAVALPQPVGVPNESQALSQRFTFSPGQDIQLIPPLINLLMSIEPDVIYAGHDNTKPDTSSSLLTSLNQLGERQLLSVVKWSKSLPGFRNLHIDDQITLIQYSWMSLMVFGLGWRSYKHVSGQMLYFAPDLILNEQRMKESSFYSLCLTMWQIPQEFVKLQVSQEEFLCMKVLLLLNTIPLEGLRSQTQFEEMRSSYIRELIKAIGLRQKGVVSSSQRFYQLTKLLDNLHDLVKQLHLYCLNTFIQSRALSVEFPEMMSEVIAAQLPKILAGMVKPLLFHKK

SMILES	Potency [1]	Potency [2]	Potency [3]	Potency [4]	Potency [5]	Potency [6]	Potency [7]	outcome [8]	Potency [9]	Potency [10]	outcome [11]	Potency [12]	Potency [13]	outcome [14]	Potency [15]	outcome [16]	max activation [17]	Potency [18]	Potency [19]
CCN(CC)CCNC(=O)c1cc(Cl)c(N)cc1OC	inactive	inactive	inactive	inactive	inactive	inactive	inactive	inactive	inactive	inactive	inactive	inactive	inactive	–	–	–	–	–	–
CCCCCCCCCCCCCC(=O)OCC(O)CO (stereo not given)	inactive	inactive	inactive	–	inactive	inactive	inactive	–	inactive	inactive	inactive	inactive	inactive	inactive	inactive	–	–	–	–
O=S(=O)(O)CO	inactive	–	inactive	inactive	–	inactive	inactive	inactive	inactive	inactive	inactive	inactive	inactive	–	inactive	inactive	–	–	–
CCN(CC)c1ccc(C(=C2C=CC(=[N+](CC)CC)C=C2)c2ccc(S(=O)(=O)O)cc2S(=O)(=O)[O-])cc1	–	inactive	inactive	30.6 µM (active)	24.3 µM (active)	–	inactive	inactive	15.4 µM (active)	inactive	inactive	19.3 µM (active)	inactive	–	15.4 µM (active)	inactive	–	–	–
CC(CO)(CO)C(=O)O	inactive	inactive	–	inactive	inactive	inactive	inactive	–	inactive	inactive	inactive	inactive	inactive	inactive	–	–	–	–	–
Nc1ccc(NC(=O)c2ccc(N)cc2)cc1	inactive	–	inactive	inactive	54.5 µM (active)	inactive	inactive	inactive	inactive	inactive	inactive	inactive	inactive	inactive	inactive	inactive	–	–	–
COc1ccc(N)c([N+](=O)[O-])c1	–	inactive	inactive	inactive	inactive	inactive	inactive	inactive	–	inactive	inactive	–	–	inactive	–	inactive	–	–	–
Cc1ccc2nc(N)[nH]c(=O)c2c1Sc1ccncc1	inactive	inactive	–	inactive	inactive	–	inactive	inactive	inactive	inactive	inactive	–	inactive	inactive	–	–	-1.84%	–	–
CCN(CC)c1cccc(O)c1	inactive	inactive	–	inactive	inactive	inactive	–	inactive	inactive	inactive	inactive	inactive	35.1 µM (active)	inactive	–	inactive	–	–	–
COc1ccc(-c2cc(=S)ss2)cc1	–	–	–	15 µM (active)	–	inactive	inactive	inactive	inactive	inactive	inactive	inactive	–	inactive	29.8 µM (active)	inactive	–	–	–
CCN(Cc1cccc(S(=O)(=O)O)c1)c1ccc(C(=C2C=CC(=[N+](CC)Cc3cccc(S(=O)(=O)O)c3)C=C2)c2ccccc2S(=O)(=O)[O-])cc1	17.3 µM (active)	inactive	inactive	–	13.7 µM (active)	–	inactive	inactive	17.3 µM (active)	inactive	inactive	17.3 µM (active)	inactive	–	17.3 µM (active)	–	–	–	–
CC1C(C)(C)C2=C(C(=O)CCC2)C1(C)C (stereo not given)	–	inactive	inactive	inactive	inactive	–	inactive	inactive	inactive	inactive	inactive	inactive	inactive	inactive	inactive	inactive	–	–	–
FC(F)(F)C(F)(F)C(F)(F)C(F)(F)CCI	–	inactive	inactive	inactive	inactive	inactive	inactive	inactive	inactive	inactive	inactive	–	inactive	inactive	–	inactive	–	–	–
CC1CCCO1 (stereo not given)	inactive	inactive	–	–	inactive	–	inactive	inactive	inactive	inactive	inactive	inactive	–	–	inactive	–	–	–	–
CC(C(=O)O)c1ccc(C(=O)c2cccs2)cc1 (stereo not given)	–	inactive	inactive	inactive	inactive	inactive	inactive	inactive	inactive	inactive	inactive	inactive	–	inactive	–	inactive	-2.97%	–	–
CC(C)Cc1ccc(CC(=O)O)cc1	–	inactive	–	29.8 µM (active)	–	inactive	inactive	inactive	inactive	inactive	inactive	inactive	inactive	inactive	inactive	inactive	-5.33%	inactive	inactive
COc1cc(NC(C)CCCN)c2ncccc2c1 (stereo not given)	–	inactive	inactive	inactive	inactive	inactive	inactive	inactive	29.8 µM (active)	inactive	inactive	inactive	inactive	inactive	inactive	–	-6.86%	–	inactive
Nc1nc(-c2ccc([N+](=O)[O-])cc2)cs1	inactive	–	–	inactive	inactive	inactive	inactive	inactive	inactive	inactive	inactive	–	9.79 µM (active)	inactive	–	inactive	–	–	–
CC(C)OC(=O)c1ccccc1C(=O)OC(C)C	inactive	–	–	–	43.3 µM (active)	–	inactive	inactive	inactive	inactive	inactive	–	inactive	–	inactive	inactive	–	–	–
O=C1c2ccccc2C(=O)c2c(O)ccc(O)c21	inactive	inactive	inactive	–	inactive	inactive	–	inactive	–	inactive	inactive	inactive	4.86 µM (active)	–	inactive	inactive	–	–	–
